Screen size: about 350,000 compounds; about 9,900 (2.8%) were called active. Entries that show only a call come without a potency. Roughly 15% stayed inconclusive and do not appear here. Calls come from the whole dose curve; as a rule, active = well fitted activation curve with a large enough effect; inconclusive = small, poorly fitted or top-dose-only effect; inactive = no such curve, though single readings can be large or run the other way. The sample as a whole holds a higher share of actives than the screen did.
Assay: A quantitative high throughput screen for small molecules that induce DNA re-replication in MCF 10a normal breast cells. Note: nearly all actives have a fitted effect of over 50% in size.
Conditions: MCF 10A DNA re-replication, Hoechst nuclear intensity, 48 h; series mostly up to 46.1 µM
Potency is the fitted concentration of half-maximal effect.

Row | Compound | Potency
1 | CCOC(=O)CCCN1CC(O)=C(c2nc3ccccc3s2)C1=N | inactive
2 | O=C1c2ccccc2[C@@H]2C[C@@H](O)[C@H](Nc3ccccc3Cl)CCN12 | inactive
3 | N#CC(Cc1cc2ccccc2n1S(=O)(=O)c1ccccc1)OCc1ccccc1 (centres undefined) | inactive
4 | COC(=O)COc1cccc2c(=O)n(CC(=O)NCc3ccccc3)ccc12 | 2.59 µM (active)
5 | CN1C(=O)c2ccc(C(=O)Nc3ccc(Br)cn3)cc2C1=O | inactive
6 | CCN(CC(=O)Nc1cc(Cl)ccc1C)C(=O)CSCc1ccccc1 | inactive
7 | CCCOc1ccc(C(=O)NCCc2ccccc2)cc1 | inactive
8 | CCCCN(C(=O)C(CCSC)N1C(=O)c2ccccc2C1=O)c1c(N)n(CCC)c(=O)[nH]c1=O (centres undefined) | inactive
9 | O=C1C=C(NS(=O)(=O)c2ccccc2)C(=O)c2ccccc21 | inactive
10 | COc1cc(CNCCN(C)C)ccc1OCc1c(F)cccc1Cl | inactive
11 | O=C1CC(C(=O)O)NC(=S)N1 (centres undefined) | inactive
12 | Cc1cccc(NC(=O)/C=C/c2ccc3c(c2)OCO3)n1 | inactive
13 | CC(=O)c1cc(C#N)c(N2CCCCC2)nc1C | inactive
14 | C=C1CCC(N(O)c2cc(C)on2)C(=C)CCC2C1CC2(C)C (centres undefined) | inactive
15 | CCCC1=Nc2cc(C(=O)NCc3ccco3)ccc2Sc2ccccc21 | 8.2 µM (active)
16 | CC(NC(=O)COC(=O)c1ccc2ccccc2n1)c1ccccc1 (centres undefined) | inactive
17 | O=C(Nc1nnc(-c2ccccc2)o1)c1cc(-c2cccs2)nc2ccccc12 | 2.06 µM (active)
18 | Cc1ccccc1C(=O)NC(=S)Nc1ccc(N2CCN(C(=O)c3ccccc3)CC2)cc1 | inactive
19 | O=S(=O)(c1ccc(F)cc1)N1CCN(Cc2ccccc2C(F)(F)F)CC1 | inactive
20 | O=C(CCc1ccccc1Cl)Nc1ccc(S(=O)(=O)Nc2nccs2)cc1 | inactive
21 | Cc1nc(-c2ccccc2)sc1C(=O)/C=C/N(C)C | inactive
22 | CC(=O)Oc1ccccc1C1=NN(C(C)=O)C(c2ccccc2)C1 (centres undefined) | inactive
23 | COc1ccc(-c2cc(C(=O)N(C)Cc3ccccc3)c3ccccc3n2)cc1 | 3.66 µM (active)
24 | COc1ccc(C(CNC(=O)c2cccc(S(=O)(=O)Nc3ccc(Br)cc3)c2)N(C)C)cc1 (centres undefined) | inactive
25 | CCOc1ccccc1/C=N/Nc1nc2ccccc2o1 | inactive

Row | Compound | Potency
26 | O=C(OCC(=O)N1CCCCC1)c1ccc(OC(F)(F)F)cc1 | inactive
27 | O=C(CSc1n[nH]c(=O)n1-c1ccccc1)Nc1ccccc1C(F)(F)F | inactive
28 | O=C(CCN1CCCCC1)N=Nc1c(O)[nH]c2ccccc12 | 3.66 µM (active)
29 | CC(C)(C)c1cnnn1-c1ccc([N+](=O)[O-])cc1 | inactive
30 | S=c1[nH]nc(COc2ccccc2)n1-c1ccccc1 | inactive
31 | O=C(c1c(F)cccc1Cl)N1CCN(S(=O)(=O)c2ccc3c(c2)OCCCO3)CC1 | inactive
32 | Cn1c(=O)[nH]c(=O)c2c1nc(Br)n2CCCCSc1nc2ccccc2o1 | 7.31 µM (active)
33 | Nc1ccccc1SCc1cc([N+](=O)[O-])cc2c1OCOC2 | inactive
34 | O=C(O)c1ccc(N/N=C/c2ccc3ncccc3c2)cc1 | inactive
35 | Cc1nnc(NC(=O)Nc2ccc(Cl)c(Cl)c2)s1 | inactive
36 | CCC1CCCCN1C(=S)NC(=O)c1ccco1 (centres undefined) | inactive
37 | Nc1nonc1-n1nnc(C(=O)N/N=C/c2cc(Br)ccc2O)c1CSC1=NCCS1 | 10.3 µM (active)
38 | CC(=O)c1c(C)oc2ccc(NS(=O)(=O)c3ccccc3)cc12 | inactive
39 | COc1cccc(CNC(C)C(=O)Nc2ccc(S(=O)(=O)N3CCCC3)cc2)c1 (centres undefined) | inactive
40 | COc1ccccc1N1CC(C(=O)Nc2ccc(S(=O)(=O)N3CCOCC3)cc2)CC1=O (centres undefined) | inactive
41 | COc1ccc2nc(Nc3nc(-c4cc5ccccc5oc4=O)cs3)sc2c1 | 5.8 µM (active)
42 | C[C@]12CC[C@H](O)CC1=CCC1C2CC[C@@]2(C)C1CC[C@@H]2NC(=O)CCC(=O)O (some centres undefined) | inactive
43 | COc1ccc(NS(=O)(=O)c2cc(NC(=O)c3ccc(S(=O)(=O)N(C)C)cc3)ccc2N2CCOCC2)cc1 | inactive
44 | Cc1ccc(S(=O)(=O)N(C)CC(=O)NCC(c2ccc(F)cc2)N2CCOCC2)cc1 (centres undefined) | inactive
45 | O=C(COC(=O)CN1C(=O)C2CCCCC2C1=O)Nc1ccc(F)c(F)c1F (centres undefined) | inactive
46 | O=C(N/N=C/c1ccc([N+](=O)[O-])cc1)c1c[nH]c2ccccc12 | inactive
47 | O=C(NCCN1CCOCC1)c1ccc2c(c1)ncn2C1CCCC1 | inactive
48 | CCOC(=O)c1c(-c2ccccc2)oc2cc(Br)c(O)c(C=O)c12 | 2.91 µM (active)
49 | Cc1ccnc(NC(=O)c2ccco2)n1 | inactive
50 | O=C(NCc1cc(C(F)(F)F)cc(C(F)(F)F)c1)C1CC(c2cccc(F)c2)=NO1 (centres undefined) | inactive

Row | Compound | Potency
51 | Cc1ccc(C)c(NC(=O)C(c2ccccc2)N2CCN(CC(=O)NC3CC3)CC2)c1 (centres undefined) | inactive
52 | CC(C(=O)NC1CCCC1)N1CCN(S(=O)(=O)c2ccccc2Cl)CC1 (centres undefined) | inactive
53 | CC(C)CC(=O)Nc1ccc(Cc2ccncc2)cc1 | inactive
54 | Cc1ccc(S(=O)(=O)N/N=C\c2cc3c(cc2[N+](=O)[O-])OCO3)cc1 | 23.1 µM (active)
55 | CCOC(=O)c1c(NC(=O)c2ccc(S(=O)(=O)N(C)CC3CCCO3)cc2)sc2c1CC(C)(C)NC2(C)C (centres undefined) | inactive
56 | CN(c1ccccc1)S(=O)(=O)c1cc(C(=O)OCC(=O)N2CCN(C(=O)c3ccco3)CC2)ccc1Cl | inactive
57 | CC1CC(=O)Nc2ccccc2N1C(=O)COc1ccc2cc(Br)ccc2c1 (centres undefined) | inactive
58 | O=C(O)C(=Cc1ccccc1[N+](=O)[O-])c1ccccc1 | inactive
59 | O=C(CS(=O)(=O)c1cn(Cc2cccc(F)c2)c2ccccc12)N1CCCCC1 | inactive
60 | Cc1noc(C)c1C(=O)OC(C)C(=O)Nc1ccc2c(c1)OCO2 (centres undefined) | inactive
61 | COc1cccc(NC(=O)CSc2nnc(C3CCCCC3)n2N)c1 | inactive
62 | Cc1ccc(S(=O)(=O)N2[C@@H](c3cccc4ccccc34)C(C(=O)O)=C[C@H]2C(C)(C)C)cc1 | inactive
63 | COc1ccc(CNc2nnnn2C)cc1 | inactive
64 | CCOc1cc(CN2CCCC(CO)(Cc3ccc(F)cc3F)C2)ccc1OC (centres undefined) | 3.66 µM (active)
65 | COc1ccc(-c2c(C#Cc3ccsc3)c3cc(-c4ccc(CN5CCOCC5)cc4)ccc3n2C)cc1 | inactive
66 | Cc1nnnn1/C(=C\c1ccccc1)C(=O)OCC(=O)N1CC2(C)CC1CC(C)(C)C2 (centres undefined) | 16.4 µM (active)
67 | COc1cc(/C=C(\C#N)C(=O)Nc2ccc3ccccc3c2)c([N+](=O)[O-])cc1OC | inactive
68 | Cc1nc2ccc(NC(=O)C3CCCCC3)cc2s1 | inactive
69 | Cc1cc(N2CCN(c3ccccc3)CC2)nc(N2CCOCC2)n1 | inactive
70 | COc1cc(NC(=O)c2[nH]cnc2C(N)=O)cc(C(=O)Nc2cccc(C(F)(F)F)c2)c1 | 7.31 µM (active)
71 | O=C1N[C@H](Cc2c[nH]c3ccccc23)COC(=O)[C@H](Cc2ccc(F)cc2)C/C=C\C[C@H]1CC(=O)N(CCO)Cc1ccccc1 | inactive
72 | CC(C)Oc1ccc(CCC(=O)NNC(=S)NCc2ccccc2)cc1 | inactive
73 | Cc1csc(=O)n1CCC(=O)OCC(=O)NNC(=O)c1ccc(Br)cc1 | inactive
74 | O=C(CSc1ncnc2sccc12)N1CCN(C(=O)c2cccs2)CC1 | inactive
75 | O=C(Nc1ccnc(-c2ccncc2)n1)c1cccs1 | 0.259 µM (active)

Row | Compound | Potency
76 | OC(c1nc2ccc(F)cc2[nH]1)C(O)c1nc2ccc(F)cc2[nH]1 (centres undefined) | inactive
77 | O=C(Nc1ccc(S(=O)(=O)N2CCOCC2)cc1)C1CCN(S(=O)(=O)c2ccc(Cl)cc2)CC1 | inactive
78 | CCC(CO)Oc1cc(NC(=O)c2cccc(F)c2)c2ncn(C(C)C)c2c1 (centres undefined) | inactive
79 | O=C(Nc1ccccc1F)c1ccc(S(=O)(=O)N2CCCCCC2)cc1 | inactive
80 | COc1ccccc1CCNC(=O)C(=O)NCCC1CCCCN1S(=O)(=O)c1cccs1 (centres undefined) | inactive
81 | CCN(CC)c1ccc(/C=N/NC(=O)c2cnccn2)c(O)c1 | 18.4 µM (active)
82 | COc1ccc(CNCCCn2cnc3c(OCc4ccccc4)ncnc32)cc1 | inactive
83 | Cc1cc(N2CCN(S(=O)(=O)c3ccc(C)c(C)c3)CC2)c2ccccc2n1 | 10.3 µM (active)
84 | CCN(C[C@H]1N[C@@](CC)(C(=O)OC)[C@H]2C(=O)N(Cc3ccccc3)C(=O)[C@@H]12)S(=O)(=O)c1ccccc1 | inactive
85 | Cc1ccc(C(=O)CSc2ccccc2C(=O)O)cc1 | inactive
86 | COc1ccc(OC)c(Nc2nc(-c3ccc(O)c(O)c3)cs2)c1 | 8.2 µM (active)
87 | O=C(c1cnccn1)N1CCN(S(=O)(=O)c2cccc(Cl)c2)CC1 | inactive
88 | Cc1cc(-c2cccs2)nc(-n2cccc2)n1 | inactive
89 | COc1cc(NC(=O)c2cncc(-c3ccc(C#N)cc3)c2)cc(C(=O)Nc2cccc(C(F)(F)F)c2)c1 | 13 µM (active)
90 | Cc1ccc(CCNC(=O)c2ccc3nc4ccccc4c(=O)n3c2)cc1 | inactive
91 | COc1ccc(CNC(=O)Cc2ccc(-c3ccccc3)cc2)cc1OC | 11.6 µM (active)
92 | O=C(CNC(=O)c1n[nH]c2ccccc12)Nc1cc(Cl)ccc1Cl | inactive
93 | COC(=O)Cc1ccc(OC(=O)C2CCN(S(=O)(=O)c3ccc(OC)c(OC)c3)CC2)cc1 | inactive
94 | C=CCn1c(=S)[nH]c2nc3c(cc2c1=O)COC(C)(C)C3 | inactive
95 | CCOC(=O)C1=C(CN2CCc3ccccc32)NC(=O)NC1c1ccc(Cl)cc1 (centres undefined) | 14.6 µM (active)
96 | O=C1CCCCC1C(=O)c1ccccc1 (centres undefined) | inactive
97 | CN(C(=O)c1ccc(NC(=O)Cc2cccc(NC(=O)C3CCN(C(=O)c4ccccc4)CC3)c2)cc1)C1CC1 | inactive
98 | Cc1ccn2c(=O)c(NC(=O)c3cccc4ccccc34)c(C)nc2c1 | inactive
99 | CCc1ccccc1NC(=O)c1ccc2snnc2c1 | inactive
